# Compounds with a hit are over-represented: about 6.2% of the library has one in this group of screens.
# H9c2 protect: protects H9c2 cardiomyocytes from peroxide injury. H2O2 injury protection, ATPLite, 2 h. protection from H2O2 cell death, % at 20 µM. actives 0.63% (n = 360,000). AID 588492;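 active = compounds giving at least 50% protection of heart cells from peroxide-induced death in the single-dose screen, raw or plate-pattern-corrected value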;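 also: 0% = DMSO wells with peroxide and 100% = DMSO wells without peroxide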
# AI-2 QS mod: modulates the Vibrio harveyi AI-2 quorum sensing system. activity change, % at 7.5 µM. Vibrio harveyi JMH597 AI-2 luminescence/OD600 ratio, 9 h; stronger effect = lower value; strain lacks LuxN and CqsS sensors; 0 = neutral-control median. actives 0.4% (n = 300,000); in the data active = activity change below about -75%, passing the limit was not always enough;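 also: luminescence divided by OD600 gain over 9 h not by final OD600 alone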
# GRIN3A LBD mod: NR3A (human) ligand-binding domain modulation; NR3A LBD differential scanning fluorimetry, Tm shift; 0% = protein alone, 100% = glycine-bound protein; Tm shift relative to glycine control, % at 25 µM; AID 1259313; actives 2.5% (n = 340,000);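 active = melting temperature shift of at least 10% of the positive control shift, at one fixed dose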
# Mot1-301 SUMO: blocks SUMOylation pathway, rescuing yeast Mot1-301 growth; growth rescue, % at 18.8 µM; AID 2716; actives 1% (n = 320,000); S. cerevisiae Mot1-301 growth rescue, ATP luminescence, 38.5C; percent above DMSO median, 100 means doubled;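 active = every valid replicate shows activation above 250% relative to neutral control wells; inactive = the rest, any valid replicate at or below 250%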;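 also: OY570 slx delta 5 strain wells were the positive control but not used for scaling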
# AHR act: human AHR activation; AHR-responsive luciferase reporter cells, luminescence; activation, % at 5 µM; actives 2.5% (n = 320,000); in the data active = activation above about 47%;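 also: 0% = vehicle wells and 100% = reference agonist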
# Target sequence (P35869 whole entry, looked up): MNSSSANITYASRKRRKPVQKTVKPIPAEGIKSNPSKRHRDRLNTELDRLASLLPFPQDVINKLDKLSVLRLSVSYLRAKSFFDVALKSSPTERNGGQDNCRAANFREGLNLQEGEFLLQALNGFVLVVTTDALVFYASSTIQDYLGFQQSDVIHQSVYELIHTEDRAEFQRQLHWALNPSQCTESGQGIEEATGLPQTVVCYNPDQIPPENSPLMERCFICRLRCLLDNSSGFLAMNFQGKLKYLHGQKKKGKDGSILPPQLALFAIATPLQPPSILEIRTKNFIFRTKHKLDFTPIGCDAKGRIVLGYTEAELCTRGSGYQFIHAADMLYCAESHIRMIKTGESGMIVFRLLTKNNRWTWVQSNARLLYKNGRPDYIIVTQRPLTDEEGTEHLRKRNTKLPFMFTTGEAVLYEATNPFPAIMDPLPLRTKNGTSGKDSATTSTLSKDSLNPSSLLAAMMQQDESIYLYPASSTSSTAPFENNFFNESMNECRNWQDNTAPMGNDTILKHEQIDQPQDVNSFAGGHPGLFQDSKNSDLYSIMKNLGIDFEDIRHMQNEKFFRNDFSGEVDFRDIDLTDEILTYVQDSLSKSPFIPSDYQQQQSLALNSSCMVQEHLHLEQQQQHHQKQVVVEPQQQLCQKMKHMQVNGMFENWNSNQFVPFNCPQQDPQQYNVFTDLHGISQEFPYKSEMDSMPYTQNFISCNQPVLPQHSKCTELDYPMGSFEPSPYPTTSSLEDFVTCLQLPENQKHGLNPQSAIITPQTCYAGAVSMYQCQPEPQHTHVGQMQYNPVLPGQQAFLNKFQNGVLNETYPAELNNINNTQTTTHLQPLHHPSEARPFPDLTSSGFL
# NTR1 agonist: agonists of human neurotensin receptor NTR1 | P30989 | NTR1-U2OS beta-arrestin-GFP spot imaging, agonist mode | activation, % at 20 µM | actives 0.17% (n = 330,000) | AID 493036;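 active = activation at or above 40% of the spot to cytoplasm intensity ratio, with at least 20 cells analyzed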;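 also: 0% = DMSO without peptide and 100% = 100 nM NTR1 peptide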
# Starred values were filed as active, the others as inactive; . = no result shown; + = active, no number.
SMILES,H9c2 protect,AI-2 QS mod,GRIN3A LBD mod,Mot1-301 SUMO,AHR act,NTR1 agonist
CCc1ccc(NC(=O)COC(=O)/C(=C/c2ccccc2OC)c2ccccc2)cc1,-8,10,23*,-8,-1,1
O=C(Nc1ccc(NC(=O)c2ccco2)cc1)c1ccc2c(c1)OCO2,2,15,12*,17,-7,0
O=C1C=C(Nc2ccccc2O)c2ccccc2C1=O,-16,-10,-1,-4,72*,-1
Cc1cc(OCC(=O)Nc2ccc(CN3CCOCC3)cc2)c2c(C)c(C)c(=O)oc2c1,13,15,-3,305*,0,3
COCCN(C(=O)C1CCCO1)c1c(N)n(CC(C)C)c(=O)[nH]c1=O (stereo not given),6,.,3,0,0,0
Cc1ccc2nc(-c3cccc(Br)c3)c(Cc3ccccn3)n2c1,-5,.,.,.,.,.
O=P(O)(C(O)c1ccccc1)C(O)c1ccccc1 (stereo not given),15,37,0,79,2,6
COC(=O)c1cccc(NC(=O)Nc2ccc(Cl)cc2)c1,-13,-24,35*,4,-9,3
COc1ccc(C)cc1NC(=O)CNC(c1ccccc1)c1ccc(C)cc1 (stereo not given),5,2,0,-3,12,5
Cc1c(CCC(=O)N[C@@H](C)C(=O)O)c(=O)oc2cc3occ(-c4ccccc4)c3cc12,0,6,-3,-37,0,1
COc1ccc(C(=O)/C=C/c2ccc(O)cc2)c(O)c1CC=C(C)C,-13,13,15*,-16,3,29
Oc1ccc(N=Nc2cccc(C(F)(F)F)c2)cc1C=Nc1ccc(N2CCOCC2)cc1,76*,26,-8,750,5,-1
CCOC(=O)NC(NC(=S)Nc1ccc(OCC)cc1)C(Cl)(Cl)Cl (stereo not given),-7,10,-4,12,3,1
CC(=O)NC(Cc1c[nH]c2ccccc12)C(=O)NCc1ccc2c(c1)OCO2 (stereo not given),-10,12,0,-2,2,-1
O=C(CCc1c[nH]c2ccccc12)N/N=C/c1ccc2c(c1)OCO2,-1,9,8,18,53*,2
COc1ccc(/C=C/c2nc3ccccc3c(=O)o2)cc1,-10,8,-2,-15,0,1
CC1(C(=O)NS(=O)(=O)C2CC2)CCCN(C(=O)c2c(F)cccc2F)C1 (stereo not given),-1,.,.,.,.,.
c1ccc(-c2csc3ncnc(N4CCc5ccccc5C4)c23)cc1,-9,29,13*,122,2,.
O=C(Cn1c(=O)c2cccn2c2cccnc21)N1CCN(c2ccc(Cl)cc2)CC1,-1,7,-3,15,1,1
Cc1ccc(C)c(/C=N/n2cc(-c3ccccc3)[nH]c2=S)c1,-18,25,-5,-5,62*,8
COc1ccc(CCNC(=O)CCN2C(=O)COc3ccc(C)cc32)cc1OC,14,18,-4,23,-2,-1
Cc1sc(NC(=O)C2=COCCO2)nc1-c1ccc(F)cc1,-13,14,0,.,52*,-1
CCN(CC)c1ccc(/C=N/Nc2nc3ccccc3[nH]2)cc1,-32,-7,-4,.,.,.
Cc1ccc([C@H]2N[C@]3(CCCN(Cc4ccc(F)cc4)C3=O)[C@H]3C(=O)N(C)C(=O)[C@@H]23)cc1,15,.,.,.,.,.
COc1ccc(/C=N/c2c(-c3ccc(OC)cc3)nc3n2CCS3)cc1,2,15,-32,-34,-1,2
SMILES,H9c2 protect,AI-2 QS mod,GRIN3A LBD mod,Mot1-301 SUMO,AHR act,NTR1 agonist
CC1(C(=O)NS(=O)(=O)c2ccc(Cl)cc2)CCN1C(=O)c1ccco1 (stereo not given),-3,.,.,.,.,.
O=C(O)c1ccc(-c2sc(Nc3ccccc3)n[n+]2-c2ccccc2)cc1,-3,3,1,-10,43,-2
COc1ccccc1NS(=O)(=O)c1cccc(NC(=O)Nc2cccc(Cl)c2)c1,-8,18,23*,19,6,31
O=C(N/N=C/c1ccc2cccc(OCc3ccccc3)c2n1)c1ccc(Br)cc1,31,9,-1,-19,69*,8
O=C1c2ccccc2/C(=C\c2ccc3[nH]ccc3c2)N1c1ccccc1,-14,.,-1,18,25,3
CC1(C(=O)NS(=O)(=O)C2CC2)CCCN(C(=O)/C=C/c2ccccc2)C1 (stereo not given),2,.,.,.,.,.
CS(=O)(=O)c1ccc(Cl)c(NC(=O)COC(=O)CCCN2C(=O)c3cccc4cccc(c34)C2=O)c1,22,30,2,-5,-2,1
Cc1ccc(/C=N/NC(=O)c2c(-c3ccccc3)noc2C)c(O)c1,54*,26,.,6,-2,1
O=C(N=Nc1c(O)n(Cc2ccccc2)c2ccccc12)c1cc2ccccc2cc1O,-14,11,13*,2,0,.
COc1ccc(C(C)NCCC(c2ccc(OC(C)C)cc2)c2ccccc2OC)cc1 (stereo not given),-21,17,-4,-23,.,68*
Cc1ccc(SC[C@H](C)CN2CC[C@H](C(C)(C)C)CCC2=O)cc1,1,27,3,-32,1,6
O=C(CCN1C(=O)C2CC=CCC2C1=O)Nc1ccccc1Cl (stereo not given),3,26,-1,2,1,-1
COc1ccc(CNC(=O)c2ccccc2NC(=O)C2=CSCCO2)c(OC)c1,7,4,-1,-12,4,2
O=C(CCCOc1ccccc1)Nc1cccc(S(=O)(=O)N2CCCCCC2)c1,-8,.,-5,20,2,8
COc1ccc(Cl)cc1NS(=O)(=O)c1cccc(C(=O)NCCCN2CCOCC2)c1,15,.,.,.,.,.
CC1CCN(C(=O)CN2C(=O)NC(c3ccccc3)(c3ccccc3)C2=O)CC1,-11,.,1,.,0,-2
Cc1ccc(N=Cc2cc3c(cc2O)OC(N)=C(C#N)C3c2ccccc2)cc1 (stereo not given),45,24,12*,-26,12,3
Cn1c(-c2c(N)n(CCc3ccccc3)c3nc4ccccc4nc23)nc2ccccc21,-4,47,11*,0,20,17
Cc1cc(NC(=O)CSc2nnc(C3CC3)n2-c2ccccc2)no1,2,10,0,-2,48*,0
Fc1ccc(/C=N/NC(=S)Nc2ccc(Cl)cc2)cc1F,-4,-12,5,-11,26,-1
CC(C)(C)c1ccc(CNC(=O)c2ccc3c(c2)NC(=O)CO3)cc1,-6,-31,3,331*,7,3
O=C(CSc1nnc2c(n1)[nH]c1ccc(F)cc12)NCc1ccc(F)cc1,2,9,10*,-14,1,-1
O=c1oc2ccccc2n1CSc1nc2ccccc2s1,-17,-7,1,9,61*,2

# Bioassay records (PubChem BioAssay)
